Experimental data reported in PubChem BioAssay (NCI).
This is part of a sample that, as a whole, favours compounds with a hit. Of some 83,000 tested, about 20% had one in any assay.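 How to read the values: 0–100, growth inhibition (40 = 60% inhibited); 0, no net growth; -100 to 0, cell death (-40 = 40% of starting cells died; -100 = all dead).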 The source made the active and inactive calls. The calls were made as follows: active = growth percent below 10; inactive = the rest.

Experiments:
Assay in all cases: NCI-60 one-dose screen, 48 h (100 = growth as untreated, 0 = no growth, -100 = all killed)
Details in all cases: 10 µM unless noted
HCT-15 colon = tested on: HCT-15 colon
HT29 colon = tested on: HT29 colon
SNB-75 CNS = tested on: SNB-75 CNS
SNB-19 CNS = tested on: SNB-19 CNS
U251 CNS = tested on: U251 CNS
PC-3 prostate = tested on: PC-3 prostate
SK-MEL-5 melanoma = tested on: SK-MEL-5 melanoma
UACC-62 melanoma = tested on: UACC-62 melanoma
LOX IMVI melanoma = tested on: LOX IMVI melanoma
SK-MEL-28 melanoma = tested on: SK-MEL-28 melanoma
SK-MEL-2 melanoma = tested on: SK-MEL-2 melanoma
EKVX NSCLC = tested on: EKVX NSCLC
SN12C renal = tested on: SN12C renal
UO-31 renal = tested on: UO-31 renal
TK-10 renal = tested on: TK-10 renal
ACHN renal = tested on: ACHN renal
CAKI-1 renal = tested on: CAKI-1 renal
A498 renal = tested on: A498 renal
CCRF-CEM leukemia = tested on: CCRF-CEM leukemia
MOLT-4 leukemia = tested on: MOLT-4 leukemia

Measured: growth

O=C1NC(=S)NC(=O)C1=Cc1cccc(C=C2C(=O)NC(=S)NC2=O)c1
inactive: HCT-15 colon 105% | HT29 colon 104% | SNB-75 CNS 98.9% | SNB-19 CNS 98.9% | U251 CNS 114% | PC-3 prostate 104% | SK-MEL-5 melanoma 100% | UACC-62 melanoma 101% | LOX IMVI melanoma 102% | SK-MEL-28 melanoma 110% | SK-MEL-2 melanoma 108% | EKVX NSCLC 99.9% | SN12C renal 95.3% | UO-31 renal 91% | TK-10 renal 104% | ACHN renal 113% | CAKI-1 renal 93.9% | A498 renal 93.1% | CCRF-CEM leukemia 99.3% | MOLT-4 leukemia 102%

FC(F)(F)Oc1cccc(-c2cc(NCCCCCCNc3cc(-c4cccc(OC(F)(F)F)c4)nc4ccc(N5CCCC5)cc34)c3cc(N4CCCC4)ccc3n2)c1
active: HCT-15 colon -57.5% | HT29 colon -27.7% | SNB-75 CNS -4.49% | SNB-19 CNS -68.3% | U251 CNS -90.2% | PC-3 prostate -22.2% | SK-MEL-5 melanoma -62.4% | UACC-62 melanoma -92.1% | LOX IMVI melanoma -71.1% | SK-MEL-28 melanoma -93.7% | SK-MEL-2 melanoma 2.93% | EKVX NSCLC -54.4% | SN12C renal -81.4% | TK-10 renal -89.7% | ACHN renal -15.6% | CAKI-1 renal 5.91% | CCRF-CEM leukemia -32.1% | MOLT-4 leukemia -35.6%
inactive: UO-31 renal 35% | A498 renal 21.8%

O=S(=O)(NCCNc1nccc(-c2c(-c3ccc(F)c(O)c3)nc3occn23)n1)c1ccccc1
active: UACC-62 melanoma 6.23%
inactive: HCT-15 colon 76.6% | HT29 colon 61.5% | SNB-75 CNS 71.9% | SNB-19 CNS 73.8% | U251 CNS 60.4% | PC-3 prostate 55.8% | SK-MEL-5 melanoma 22.8% | LOX IMVI melanoma 33.7% | SK-MEL-28 melanoma 27.3% | SK-MEL-2 melanoma 17% | EKVX NSCLC 81.6% | SN12C renal 48.8% | UO-31 renal 35.2% | TK-10 renal 121% | ACHN renal 33.9% | CAKI-1 renal 44.1% | A498 renal 103% | CCRF-CEM leukemia 38.5% | MOLT-4 leukemia 47.8%

CN1C2CCC1CN(c1cnc(C(=O)Nc3cc(F)cc4cccnc34)cn1)C2
inactive: HCT-15 colon 24.2% | HT29 colon 37.1% | SNB-75 CNS 92.5% | SNB-19 CNS 92.7% | U251 CNS 64% | PC-3 prostate 15.2% | SK-MEL-5 melanoma 79.5% | UACC-62 melanoma 94.9% | LOX IMVI melanoma 33.2% | SK-MEL-28 melanoma 57.8% | SK-MEL-2 melanoma 109% | EKVX NSCLC 45.9% | SN12C renal 51.4% | UO-31 renal 28.3% | TK-10 renal 77.2% | ACHN renal 24.4% | CAKI-1 renal 46.6% | A498 renal 74.9% | CCRF-CEM leukemia 28.3% | MOLT-4 leukemia 21.1%

COc1ccc(C2=NN(C(C)=O)C(c3cn(Cc4ccc(Cl)cc4)c4ccccc34)C2)cc1 (centres undefined)
inactive: HCT-15 colon 81.6% | HT29 colon 90.1% | SNB-75 CNS 79.2% | SNB-19 CNS 76% | U251 CNS 84.5% | PC-3 prostate 59.9% | SK-MEL-5 melanoma 85.6% | UACC-62 melanoma 66.6% | LOX IMVI melanoma 89.3% | SK-MEL-28 melanoma 94% | SK-MEL-2 melanoma 91.1% | EKVX NSCLC 58.4% | SN12C renal 72.2% | UO-31 renal 53.4% | TK-10 renal 82.9% | ACHN renal 74.5% | CAKI-1 renal 52.2% | A498 renal 72.9% | CCRF-CEM leukemia 70.7% | MOLT-4 leukemia 67.8%

Clc1ccc(N2N=C(c3cccc(Nc4ccncc4)c3)CC2c2ccc3c(c2)OCO3)cc1 (centres undefined)
inactive: SNB-75 CNS 55.9% | SNB-19 CNS 80.6% | PC-3 prostate 31.3% | SK-MEL-5 melanoma 30.9% | UACC-62 melanoma 90.8% | SK-MEL-2 melanoma 94.4% | EKVX NSCLC 74.8% | SN12C renal 62.6% | UO-31 renal 41.9% | TK-10 renal 83.5% | ACHN renal 41.6% | CAKI-1 renal 10% | A498 renal 69.7%
active: HCT-15 colon -21.1% | HT29 colon 3.63% | U251 CNS 5.93% | LOX IMVI melanoma -74.4% | SK-MEL-28 melanoma -12.5% | CCRF-CEM leukemia 5.74% | MOLT-4 leukemia 2.58%

CCN(CC)S(=O)(=O)c1cccc([N+](=O)[O-])c1
inactive: HCT-15 colon 107% | HT29 colon 88.4% | SNB-75 CNS 79.9% | SNB-19 CNS 103% | U251 CNS 88.9% | PC-3 prostate 75.4% | SK-MEL-5 melanoma 97.9% | UACC-62 melanoma 102% | LOX IMVI melanoma 97.6% | SK-MEL-28 melanoma 108% | SK-MEL-2 melanoma 93% | EKVX NSCLC 98.7% | SN12C renal 100% | UO-31 renal 82.6% | TK-10 renal 90% | ACHN renal 109% | CAKI-1 renal 91.3% | A498 renal 73.2% | CCRF-CEM leukemia 102% | MOLT-4 leukemia 105%

Fc1ccc(C2CC(c3cccc(Nc4ccncc4)c3)=NN2c2ccccc2)cc1 (centres undefined)
active: HCT-15 colon 2.73% | HT29 colon 0.645% | SK-MEL-28 melanoma -57% | MOLT-4 leukemia 5.35%
inactive: SNB-75 CNS 68.2% | SNB-19 CNS 79% | U251 CNS 18.9% | PC-3 prostate 40.6% | SK-MEL-5 melanoma 76.4% | UACC-62 melanoma 88.8% | LOX IMVI melanoma 29.8% | SK-MEL-2 melanoma 90.2% | EKVX NSCLC 90.1% | SN12C renal 75.8% | UO-31 renal 62.8% | TK-10 renal 80.3% | ACHN renal 75.3% | CAKI-1 renal 48.1% | A498 renal 85.2% | CCRF-CEM leukemia 32.4%

CCN(CCNc1cc(OC)cc2cccnc12)CCc1ccccc1
inactive: HCT-15 colon 73.1% | HT29 colon 70% | SNB-75 CNS 83.7% | SNB-19 CNS 98.1% | U251 CNS 101% | PC-3 prostate 87.5% | SK-MEL-5 melanoma 95.3% | UACC-62 melanoma 99.8% | LOX IMVI melanoma 86.5% | SK-MEL-28 melanoma 102% | SK-MEL-2 melanoma 101% | EKVX NSCLC 91.2% | SN12C renal 91.3% | UO-31 renal 70.8% | TK-10 renal 101% | ACHN renal 84.1% | CAKI-1 renal 84.7% | A498 renal 92.2% | CCRF-CEM leukemia 73.7%

CCC(C)C(N)C(=O)NNc1n[nH]c(=S)n1N (centres undefined)
inactive: HCT-15 colon 103% | HT29 colon 107% | SNB-75 CNS 99.6% | SNB-19 CNS 97.7% | U251 CNS 101% | PC-3 prostate 100% | SK-MEL-5 melanoma 100% | UACC-62 melanoma 101% | LOX IMVI melanoma 101% | SK-MEL-28 melanoma 107% | SK-MEL-2 melanoma 102% | EKVX NSCLC 95.5% | SN12C renal 99.2% | UO-31 renal 85.3% | TK-10 renal 104% | ACHN renal 101% | CAKI-1 renal 91% | A498 renal 93.8% | CCRF-CEM leukemia 99.7% | MOLT-4 leukemia 101%

C#Cc1cccc(NC(=O)Nc2cccc(N=C=S)c2)c1
inactive: HCT-15 colon 105% [8.25 µM] | HT29 colon 113% [8.25 µM] | SNB-75 CNS 89.3% [8.25 µM] | SNB-19 CNS 96.6% [8.25 µM] | U251 CNS 96.9% [8.25 µM] | PC-3 prostate 94.6% [8.25 µM] | SK-MEL-5 melanoma 95.7% [8.25 µM] | UACC-62 melanoma 89.4% [8.25 µM] | LOX IMVI melanoma 102% [8.25 µM] | SK-MEL-28 melanoma 103% [8.25 µM] | SK-MEL-2 melanoma 109% [8.25 µM] | EKVX NSCLC 99.7% [8.25 µM] | SN12C renal 97.6% [8.25 µM] | UO-31 renal 87.7% [8.25 µM] | TK-10 renal 119% [8.25 µM] | ACHN renal 103% [8.25 µM] | CAKI-1 renal 94.7% [8.25 µM] | A498 renal 85% [8.25 µM] | CCRF-CEM leukemia 96.1% [8.25 µM] | MOLT-4 leukemia 97.8% [8.25 µM]

COc1ccc(/C=C2\COc3ccc(-c4ccccc4)cc3C2=O)cc1O
inactive: HCT-15 colon 19.6% | HT29 colon 25.8% | SNB-75 CNS 31.9% | SNB-19 CNS 71.8% | PC-3 prostate 27.8% | SK-MEL-5 melanoma 32.3% | UACC-62 melanoma 41% | SK-MEL-28 melanoma 46.7% | EKVX NSCLC 105% | SN12C renal 30.8% | UO-31 renal 40.6% | TK-10 renal 67.7% | ACHN renal 47.3% | CAKI-1 renal 126% | A498 renal 55.6%
active: U251 CNS 5.71% | LOX IMVI melanoma -13.5% | SK-MEL-2 melanoma -29.6% | CCRF-CEM leukemia -30.6% | MOLT-4 leukemia -18.2%

CCN(CC)CCCC(C)Nc1cc(-c2cccc(OC(F)(F)F)c2)nc2ccc(N3CCCC3)cc12 (centres undefined)
inactive: SNB-75 CNS 66.5% | SNB-19 CNS 24.2% | PC-3 prostate 14.3% | EKVX NSCLC 49.9% | SN12C renal 38.1% | UO-31 renal 23.7% | TK-10 renal 12.2% | A498 renal 29.4%
active: HCT-15 colon -14.1% | HT29 colon -24.1% | U251 CNS -58.4% | SK-MEL-5 melanoma -98.1% | UACC-62 melanoma -86.5% | LOX IMVI melanoma -80.5% | SK-MEL-28 melanoma -93% | SK-MEL-2 melanoma -71.2% | ACHN renal -19.5% | CAKI-1 renal -53% | CCRF-CEM leukemia -22.4% | MOLT-4 leukemia 2.34%

COc1cc2ncnc(Nc3ccc(C(=O)/C=C/c4ccc(C(F)(F)F)cc4F)cc3)c2cc1OC
inactive: HCT-15 colon 104% | HT29 colon 98.8% | SNB-75 CNS 87.7% | SNB-19 CNS 98.2% | U251 CNS 85.4% | PC-3 prostate 83% | SK-MEL-5 melanoma 104% | UACC-62 melanoma 100% | LOX IMVI melanoma 92% | SK-MEL-28 melanoma 109% | SK-MEL-2 melanoma 105% | EKVX NSCLC 90% | SN12C renal 101% | UO-31 renal 75.4% | TK-10 renal 110% | ACHN renal 92.3% | CAKI-1 renal 88.2% | A498 renal 97.4% | CCRF-CEM leukemia 83.8% | MOLT-4 leukemia 68.3%

COC(=O)Nc1ccc(NC(=O)OC)cc1
inactive: HCT-15 colon 108% | HT29 colon 98.4% | SNB-75 CNS 80% | SNB-19 CNS 103% | U251 CNS 99.1% | PC-3 prostate 77.7% | SK-MEL-5 melanoma 99.1% | UACC-62 melanoma 103% | LOX IMVI melanoma 99% | SK-MEL-28 melanoma 116% | SK-MEL-2 melanoma 88.5% | EKVX NSCLC 103% | SN12C renal 104% | UO-31 renal 87.6% | TK-10 renal 94.4% | ACHN renal 115% | CAKI-1 renal 93.4% | A498 renal 97.2% | CCRF-CEM leukemia 68.1% | MOLT-4 leukemia 100%
